Drawing on PubChem BioAssay (NCI), this text covers growth for 39 molecules.

Compounds without any hit were thinned out: in the full panel of roughly 83,000, 20% have a hit.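 Compound tested at a single concentration for 48 hours in 96-well plates; a percent growth value below 10 was scored as active.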 Calls of active or inactive are those of the source.

The test concerns HL-60(TB) leukemia. Kind of test: NCI-60 one-dose screen, 48 h (100 = growth as untreated, 0 = no growth, -100 = all killed). The following applies: 10 µM unless noted.
Regarding `Clc1cc2c(nn1)Nc1ccccc1S2`, the growth is 102% (inactive).

In the case of `COc1ccc(Cn2cc(C(=O)N=Nc3c(O)[nH]c4ccc(Br)cc34)nn2)cc1`, the growth is 85.2% (inactive).

`O=C1Nc2ccc(Cl)cc2/C1=N/N=C/c1c[nH]c2ccccc12`: the growth is 95.5% (inactive).

As for `CCCCN(CCCC)CCC(C)(O)c1cc2ccccc2c2ccccc12` (centres undefined), the growth was 83.7% (inactive).

In the case of `CCCCCN(CCCCC)CCCNc1c2c(nc3ccc(Cl)cc13)CCCC2`, the growth was 48.8% (inactive).

Take `CN(C)S(=O)(=O)n1cnc([C@@H]2[C@@H]3C(=O)OC[C@@H]3C[C@]23N=CN(Cc2ccccc2)C3=O)c1`: the growth was 123% (inactive).

Regarding `CCCNC(=O)c1cn2ncnc(Nc3cc(C(=O)NC4CC4)ccc3C)c2c1C`, the growth is 129% (inactive).

Regarding `COC(=O)/C(CCC=C(C)C)=C1\[C@@H](OC(C)=O)C[C@@]2(C)[C@H]1C[C@@H](O)[C@H]1[C@@]3(C)CC[C@H](NCc4ccccc4)[C@@H](C)[C@@H]3CC[C@@]12C`, the growth was 43% (inactive).

Regarding `Cc1ccc2nc(SCn3nnc4ccccc4c3=O)[nH]c2c1`, the growth was 80.3% (inactive).

As for `CC(C)n1c2ccc(Br)cc2c2c3c(c4c5ccccc5ccc4c21)C(=O)NC3=O`, the growth is 100% (inactive).

Regarding `Clc1nnc2c3ccccc3ccn12`, the growth was 92.6% (inactive).

Turning to `CCOC(=O)c1cnn(CC(O)CC)c1NC(=O)NCc1ccccc1C(F)(F)F` (centres undefined), the growth is 76.4% (inactive).

On to `Nc1c(C(=O)Nc2c(Cl)cccc2Cl)sc2nc3c(cc12)C(=O)CCC3`, for which the growth was 11.5% (inactive).

Take `CC1(C)OCC(COC(c2ccccc2)(c2ccccc2)c2ccccc2)O1` (centres undefined): the growth was 99.9% (inactive).

With `COc1ccc(-c2csc3c2-n2cccc2C3=O)cc1O`, the growth was -18.3% (active).

With `COc1ccc(Nc2ncccc2/C=C/C(=O)c2cc(OC)c(OC)c(OC)c2)cc1`, the growth is -42.4% (active).

Take `N=C1S/C(=C/c2ccc(-c3ccc4c(c3)C(=O)NC4=O)o2)C(=O)N1c1ccc(Br)cc1`: the growth was 50.5% (inactive).

In the case of `COc1ccc2nc3cc(Cl)ccc3c(N3CCN(c4nccc(Nc5ccc(Cl)cc5)n4)CC3)c2c1`, the growth was 48% (inactive).

With `CCOC(=O)c1ccc2c(c1)nc(-c1ccccc1)n2C1CCCCC1`, the growth is 63.1% (inactive).

`COc1c(B(O)O)cccc1-c1nc2ccc3[nH]ncc3c2c2c1C1CCC2C1` (centres undefined): the growth is 20% (inactive).

On to `O=C(NC1CCCCC1)c1ccc(Cl)cc1`, for which the growth was 92.8% (inactive).

Turning to `NC1CCN(c2nc(Nc3cccc(C(F)(F)F)c3)c3c(=O)[nH]ccc3n2)CC1`, the growth is -61.2% (active).

On to `CC(C)CC(NC(=O)CN(Cc1ccccc1)S(C)(=O)=O)C(=O)O` (centres undefined), for which the growth was 94.8% (inactive).

On to `COc1ccc(Cl)cc1NC(=O)c1cc2c([nH]1)-c1nc(N)sc1CCC2`, for which the growth was 56.9% (inactive).

In the case of `CSc1ccc(Cl)c(C(=O)Nc2sccc2C(N)=O)c1`, the growth was 91.3% (inactive).

Turning to `Cc1ccc(C(CN(C)C)C(=O)c2ccccc2)cc1` (centres undefined), the growth is -31.3% (active).

Turning to `COc1cccc(-c2nnc(N)o2)c1`, the growth was 74.9% (inactive).

Take `CC[C@@H](C)/C=C(C)/C=C/C(=O)c1c(O)c(-c2ccc(O)cc2)cn(OC2CC(=O)CCC(C)OC(=O)CC2O)c1=O` (some centres undefined): the growth was -10.1% (active).

For `O=C(/C=C/C12c3ccccc3C(c3ccccc31)C1C(=O)N(c3ccc(Cl)cc3)C(=O)C12)c1ccccn1` (centres undefined), the growth was -19.4% (active).

Take `CC1(C)CC2=C3C=C[C@@H]4[C@@]5(C)CCC(=O)C(C)(C)[C@@H]5CC[C@@]4(C)[C@]3(C)CC[C@@]2(C(=O)O)C[C@H]1O`: the growth was 23% (inactive).

Consider `CCOC(=O)Oc1c(OC)cc(C(=O)c2ccc(OC)c(O)c2OC)cc1OC`, for which the growth was -32.6% (active).

`COC(=O)C1(CC(C)=O)NC(=S)NC(=O)C1C#N` (centres undefined): the growth was 102% (inactive).

For `c1ccc(-c2n(Cc3ccc4ccccc4n3)cc[n+]2Cc2ccc3ccccc3n2)cc1`, the growth is -33.1% (active).

On to `C=CC1=C(C(=O)O)N2C(=O)[C@@H](NC(=O)/C(=N\O)c3csc(N)n3)[C@H]2SC1` (stereo in doubt), for which the growth was 118% (inactive).

Take `Cc1c(O)c(=O)n(-c2ccccc2)n1C`: the growth was 119% (inactive).

Take `Cc1ccc(-n2nnc(C3=NCCc4c3[nH]c3ccc(Cl)cc43)c2C)cc1`: the growth was 39.4% (inactive).

Turning to `COc1ccc(/C(CS(=O)(=O)c2ccccc2)=N\O)cc1`, the growth was 99.5% (inactive).

For the molecule `CCOC(=O)c1ccccc1-c1c2ccc(=[N+](C)C)cc-2oc2cc(N(C)C)ccc12`, the growth is -14.3% (active).

Turning to `Clc1cc(Cl)c(Cl)nn1`, the growth is 69.7% (inactive).
